Values joined by “and” are separate entries in the source; they are usually repeats but may differ in a detail not shown here. Equal entries are not always repeated. Records with an inconclusive call do not appear. The source holds several records for some structures; these can differ, active in one and inactive in another. Active and inactive are the calls of the source. Unless noted, calls come from the whole dose curve; as a rule, active = well fitted curve in the direction sought with a large enough effect in the repeat runs; inconclusive = weak or mixed curves; inactive = no such curve, though single readings can be large; an effect the other way counts as inactive or inconclusive.
Experiments:
[1] = qHTS assay to identify small molecule agonists of H2AX - cell viability counter screen (AID 1224847; calls by dose curve; note: nearly all actives have a fitted effect of over 30% in size; note: potency is the fitted concentration of half-maximal effect)
Procedure, shortened: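 Viability of CHO-K1 (wild type) cells after 3 hr compound exposure was measured by CellTiter-Glo luminescence.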

[2] = qHTS assay to identify small molecule antagonists of the estrogen related receptor (ERR) signaling pathway from Tox21 library (AID 1224848); note: nearly all actives have a fitted effect of over 50% in size; note: potency is the fitted concentration of half-maximal effect
Procedure, shortened: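 ERR reporter cell line (from NTP) seeded 2,000 cells/well, rested 6 h at 37 C/5% CO2, then pin-dosed with compounds in DMSO. After 18 h at 37 C, ONE-Glo added; luminescence read after 30 min at room temperature.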

[3] = qHTS assay to identify small molecule agonists of the estrogen related receptor (ERR) signaling pathway from Tox21 library (AID 1224849; calls by dose curve; note: nearly all actives have a fitted effect of over 15% in size); settings: ERR reporter cell line, ONE-Glo luciferase, 18 h; at 92.4 µM (top of the series) unless noted
Procedure, shortened: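 ERR reporter cell line (NTP) seeded, rested 6 h at 37 C/5% CO2, then pinned with Tox21 compounds in DMSO. After 18 h at 37 C, ONE-Glo luciferase luminescence was read following 30 min at room temperature.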

[4] = qHTS RealTime-Glo MT Cell Viability Assay in HepG2 cells - 24 hour (AID 1224867); note: nearly all actives have a fitted effect of over 50% in size; note: potency is the fitted concentration of half-maximal effect
Procedure, shortened: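 Cells + NanoLuc/prosubstrate dispensed (600 cells/well) → 5 h at 37 C/5% CO2 → compounds in DMSO transferred → 40 h incubation at 37 C, luminescence read at 0, 8, 16, 24, 32, 40 h.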

[5] = qHTS RealTime-Glo MT Cell Viability Assay in HEK293 cells - 32 hour (AID 1224868); note: nearly all actives have a fitted effect of over 50% in size; note: potency is the fitted concentration of half-maximal effect
Procedure, shortened: (§1)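 Tox21 10K qHTS, HEK293, 600 cells/well, RealTime-Glo reagent co-dispensed with cells; 5 h preincubation, compound by pintool, 37 C, luminescence at 0–40 h.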

[6] = A CellTox Green Cytotoxicity Assay to monitor cytotoxicity in HEK293 cells - 0 hour (AID 1224869); note: nearly all actives have a fitted effect of over 50% in size
Procedure, shortened: (§2)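 HEK293 cells premixed with CellTox Green dye were seeded at 600 cells/well and left 5 h at 37 C/5% CO2 before pin transfer of 23 nL compound in DMSO. Fluorescence from dye bound to dead-cell DNA was read during 40 h treatment.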

[7] = qHTS RealTime-Glo MT Cell Viability Assay in HepG2 cells - 40 hour (AID 1224870); note: nearly all actives have a fitted effect of over 50% in size; note: potency is the fitted concentration of half-maximal effect
Procedure, shortened: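 HepG2 cells (600/well) mixed with RealTime-Glo MT reagent, settled 5 h at 37 C/5% CO2 before compound addition. Nonlytic NanoLuc luminescence from viable-cell prosubstrate reduction read repeatedly during 40 h treatment at 37 C.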

[8] = A CellTox Green Cytotoxicity Assay to monitor cytotoxicity in HEK293 cells - 40 hour (AID 1224871); note: nearly all actives have a fitted effect of over 45% in size; note: potency is the fitted concentration of half-maximal effect
Procedure, shortened: as §2

[9] = qHTS RealTime-Glo MT Cell Viability Assay in HEK293 cells - 16 hour (AID 1224872); note: nearly all actives have a fitted effect of over 50% in size; note: potency is the fitted concentration of half-maximal effect
Procedure, shortened: as §1
% is set by controls: 0 for no effect and ±100 for the full control effect.

CCN(CC)CCNc1ccc(CO)c2sc3ccccc3c(=O)c12
active: Potency [2] 13.3 µM | Potency [4] 23.9 µM | Potency [5] 16.9 µM | Potency [7] 21.3 µM | Potency [8] 23.9 µM | Potency [9] 16.9 µM
inactive: Potency [1] | activity change, positive = activation [3] -56.6% [at 42.5 µM] | Potency [6]

CCN(CC)c1ccc(N)cc1
inactive: activity change, positive = activation [3] -77.3% | Potency [6]
active: Potency [1] 51.9 µM | Potency [2] 2.5 µM | Potency [5] 22.5 µM | Potency [8] 44.8 µM | Potency [9] 22.5 µM

O=C(Nc1ccc(Cl)c(Cl)c1)c1cc(Cl)cc(Cl)c1O
active: Potency [1] 10.1 µM | Potency [2] 1.09 µM | Potency [5] 4.9 µM | Potency [7] 12.3 µM | Potency [8] 49 µM
inactive: activity change, positive = activation [3] -15.1% | Potency [6]

O=C1NCN(c2ccccc2)C12CCN(CCCC(c1ccc(F)cc1)c1ccc(F)cc1)CC2
active: Potency [1] 49.2 µM | Potency [2] 21.1 µM | Potency [4] 6.74 µM | Potency [5] 19 µM | Potency [7] 6.74 µM | Potency [8] 23.9 µM | Potency [9] 19 µM
inactive: activity change, positive = activation [3] -32.9% [at 42.5 µM] | Potency [6]

O=Nc1ccc(NO)cc1
inactive: Potency [1] | Potency [2] | Potency [4] | Potency [6] | Potency [7] | Potency [8] | Potency [9]

Cc1oc(-c2ccccc2)nc1CCOc1ccc(C[C@H](Nc2ccccc2C(=O)c2ccccc2)C(=O)O)cc1
inactive: Potency [2] | activity change, positive = activation [3] -13.2% | Potency [4] | Potency [5] | Potency [6] | Potency [7] | Potency [8] | Potency [9]
active: Potency [1] 80 µM

CC(C)(c1cc(Br)c(OCCO)c(Br)c1)c1cc(Br)c(OCCO)c(Br)c1
inactive: activity change, positive = activation [3] -67.7% | Potency [6]
active: Potency [1] 87.8 µM | Potency [2] 11.9 µM | Potency [5] 13.5 µM | Potency [9] 17 µM

C=C1C(C)(C)[C@@]2(Cl)C(Cl)[C@]1(Cl)C(Cl)(Cl)C2(Cl)Cl (some centres not stated)
active: Potency [1] 111 µM | Potency [2] 60 µM
inactive: activity change, positive = activation [3] -68% | Potency [6] | Potency [7]

COc1cc(C(=O)NS(=O)(=O)c2ccccc2C)ccc1Cc1cn(C)c2ccc(NC(=O)OC3CCCC3)cc12
inactive: Potency [1] | Potency [2] | activity change, positive = activation [3] -10.9% [at 42.5 µM] | Potency [4] | Potency [5] | Potency [6] | Potency [7] | Potency [8] | Potency [9]

CCCCOc1ccc(C(=O)CCN2CCCCC2)cc1
inactive: Potency [1] | Potency [6]
active: Potency [4] 21.3 µM | Potency [5] 16.9 µM | Potency [7] 6.74 µM | Potency [8] 19 µM

CCCCCCCCCCCCN(CCO)CCO
inactive: activity change, positive = activation [3] -79.7% | Potency [6]
active: Potency [1] 100 µM | Potency [2] 60.9 µM | Potency [4] 48.8 µM | Potency [5] 43.5 µM | Potency [7] 38.7 µM | Potency [8] 54.7 µM | Potency [9] 48.8 µM

CCCCCCOc1cc(C)c(O)c(C)c1C
active: Potency [1] 102 µM | Potency [2] 61.9 µM | Potency [5] 15.7 µM | Potency [8] 44.2 µM | Potency [9] 14 µM
inactive: activity change, positive = activation [3] -42.5% | Potency [6]

CCOC(=O)[C@@](C)(N)Cc1ccc(O)c(O)c1
inactive: Potency [1] | Potency [2] | activity change, positive = activation [3] -0.831% [at 42.5 µM] | Potency [4] | Potency [5] | Potency [6] | Potency [7] | Potency [8] | Potency [9]

Oc1c(Br)cc(Br)c2cccnc12
inactive: Potency [1] | activity change, positive = activation [3] -61.3% [at 42.5 µM] | Potency [4] | Potency [6] | Potency [7] | Potency [9]
active: Potency [2] 18.8 µM

CO[C@H]1C=CO[C@@]2(C)Oc3c(C)c(O)c4c(O)c(cc(O)c4c3C2=O)NC(=O)/C(C)=C\C=C/[C@H](C)[C@H](O)[C@@H](C)[C@@H](O)[C@@H](C)[C@H](OC(C)=O)[C@@H]1C
inactive: Potency [1] | activity change, positive = activation [3] -31.9% | Potency [5] | Potency [6] | Potency [7] | Potency [8] | Potency [9]

O=C(Nc1ccc(Cl)cc1)Nc1ccc(Cl)c(C(F)(F)F)c1
inactive: activity change, positive = activation [3] -40.9% [at 42.5 µM] | Potency [6]
active: Potency [1] 22 µM | Potency [2] 3.76 µM | Potency [5] 4.77 µM | Potency [9] 8.49 µM

NC(=O)c1nc(-c2cccc(-c3cc(F)ccc3OCC(F)(F)C(F)(F)F)c2)n[nH]1
inactive: activity change, positive = activation [3] -59.7% | Potency [4] | Potency [6] | Potency [7]
active: Potency [1] 101 µM | Potency [2] 17.2 µM

CCCC(CC)CCCCCCCN (configuration not stated)
active: Potency [1] 103 µM | Potency [8] 50.2 µM
inactive: activity change, positive = activation [3] -20.1% | Potency [6] | Potency [7]

CN(C)CCCN1c2ccccc2CCc2ccccc21
43.6 µM (active) and inactive: Potency [8]
inactive: Potency [1] | Potency [4] | Potency [5] | Potency [6] | Potency [7] | Potency [9]

CCCCCCCOC(=O)c1ccc(O)cc1
inactive and 24.5 µM (active): Potency [8]
active: Potency [1] 101 µM | Potency [5] 24.6 µM and 21.9 µM | Potency [9] 24.6 µM and 21.9 µM
inactive: Potency [4] | Potency [6] | Potency [7]

O=C1c2c(O)ccc(O)c2C(=O)c2c(NCCNCCO)ccc(NCCNCCO)c21
inactive: activity change, positive = activation [3] -59.3% [at 42.5 µM] | Potency [6] | Potency [8]
active: Potency [2] 0.75 µM | Potency [4] 9.52 µM | Potency [5] 0.0239 µM | Potency [7] 7.56 µM | Potency [9] 0.848 µM
